Source: the supplement of paper PMC13380429
Unmarked numbers belong to inactive results.

Test system: Vero E6 infected with SARS-CoV-2
Experiment: inhibition of SARS-CoV-2 cytopathic effect; higher = more antiviral protection, active = above 15
Conditions: 48 h

| Structure (SMILES) | inhibition of SARS-CoV-2 cytopathic effect (1 nM) | inhibition of SARS-CoV-2 cytopathic effect (8.33 nM) | inhibition of SARS-CoV-2 cytopathic effect (100 nM) | inhibition of SARS-CoV-2 cytopathic effect (833.33 nM) | inhibition of SARS-CoV-2 cytopathic effect (10000 nM) |
| --- | --- | --- | --- | --- | --- |
| CC1(C)CCC(C)(C)c2cc(C3(c4ccc(C(=O)O)cc4)OCCO3)ccc21 | -2.44% | -2.21% | 1% | -0.7% | -1.37% |
| C=CC(=O)N1CCN(C(=O)CNc2cc(I)c(Cl)cc2O)CC1 [K-Ras(G12C)-inhibitor-12] | 3.63% | 2.32% | 7.62% | 24.7% (active) | 30.4% (active) |
| C[C@@H]1CC[C@H]2[C@@H](C)C(=O)O[C@@H]3O[C@@]4(C)CC[C@@H]1[C@]32OO4 [artemisinin] | 0.52% | 0.05% | 3.13% | 3.83% | 1.16% |
| N=C(N)NC(=O)c1nc(Cl)c(N)nc1N [amiloride] | 3.13% | 3.86% | 2.25% | 3.19% | 3.14% |
| COc1ccc(-c2c(C)c(C(=O)NN3CCCCC3)nn2-c2ccc(Cl)cc2Cl)cc1 | -1.3% | -1.23% | -5.55% | -3.38% | -1.1% |
| CCCCC1(COC(=O)CCC(=O)O)C(=O)N(c2ccccc2)N(c2ccccc2)C1=O [suxibuzone] | -0.21% | -4.18% | -2.21% | -3.64% | 0.42% |
| CCN(C)C(=O)Oc1cccc([C@H](C)N(C)C)c1 [rivastigmine] | -1.4% | 0.73% | 2.11% | -1.22% | -1.56% |
